Source: PubChem BioAssay (National Center for Advancing Translational Sciences (NCATS))
Sampled rows, rich in hits. Any-hit rate of the full collection: about 12%.
BAZ2B inh = inhibitors of human BAZ2B bromodomain | Potency, µM (doses to about 114 µM), for the others: top-dose activity change, negative = inhibition, hits mostly inhibitors | AlphaScreen BAZ2B-H3K14Ac peptide displacement | 360,000 tested, 4.4% active | AID 504333; further: potency means the concentration at half of the fitted maximal effect; on the % scale 0 is the no-effect control and ±100 the full control effect; nearly all actives have a fitted effect of over 60% in size
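Protein-peptide AlphaScreen: BAZ2B 50 nM, b-H3K14Ac 50 nM, 1x PBS pH 7.4 + 0.01% Tween-20. Preincubation 30 min RT; cpd 30 min RT (top 110 uM); beads 20 min RT, light-protected.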
G9a block = blocks human histone lysine methyltransferase G9a; 350,000 tested, 8.8% active; Potency, µM (titrated, usually from 102 µM), for the others: top-dose activity, negative = inhibition, hits mostly inhibitors; G9a H3K9 monomethylation, AlphaScreen, 2 h; further: potency means the concentration at half of the fitted maximal effect; on the % scale 0 is the no-effect control and ±100 the full control effect; nearly all actives have a fitted effect of over 75% in size
Target sequence (Q96KQ7 913-1193 limits assumed): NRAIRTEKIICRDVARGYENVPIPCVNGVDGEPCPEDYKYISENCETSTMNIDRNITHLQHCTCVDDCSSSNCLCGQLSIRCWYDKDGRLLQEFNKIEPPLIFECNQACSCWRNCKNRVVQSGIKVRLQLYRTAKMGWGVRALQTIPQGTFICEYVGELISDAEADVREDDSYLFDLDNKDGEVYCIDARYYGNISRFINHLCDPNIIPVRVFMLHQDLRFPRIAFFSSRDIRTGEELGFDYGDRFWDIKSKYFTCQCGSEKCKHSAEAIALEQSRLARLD
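G9a (20 nM) was preincubated 15 min with compound, then reacted 2 h at room temperature with 500 nM biotin-H3K9 peptide and 20 µM SAM. Monomethyl-H3K9 detected by AlphaScreen using anti-H3K9me1 antibody.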
PI5P4K alpha inh = inhibitors of human PI5P4K alpha; max response, %; 330,000 tested, 1.2% active; PI5P4Kalpha enzyme, ADP-Glo luminescence, 60 min; hits give low values; AID 652105; P48426; active means max response of -50% or lower; inconclusive means between -30% and -50%; inactive means -30% or higher; further: value at the top dose of about 77 µM; on the % scale 0 is the no-effect control and ±100 the full control effect
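Single end-point luminescence (ADP-Glo) quantified ADP from PI5P4Kalpha turnover; ATP 5 microM final, 1 h at RT, 0.1% CHAPS and 0.28 mM EGTA in HEPES pH 7.4.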
HP1b chromo inh = HP1-beta chromodomain-methylated histone interaction inhibition. P83916. AlphaScreen HP1-beta / biotin-H3K9me3 peptide binding. Potency, µM (highest dose often 114 µM), inactives show at the top dose activity change, negative = inhibition, actives largely listed as inhibitors. 390,000 tested, 0.56% active; further: potency means the concentration at half of the fitted maximal effect; nearly all actives have a fitted effect of over 70% in size
Target sequence (P83916 whole entry, looked up): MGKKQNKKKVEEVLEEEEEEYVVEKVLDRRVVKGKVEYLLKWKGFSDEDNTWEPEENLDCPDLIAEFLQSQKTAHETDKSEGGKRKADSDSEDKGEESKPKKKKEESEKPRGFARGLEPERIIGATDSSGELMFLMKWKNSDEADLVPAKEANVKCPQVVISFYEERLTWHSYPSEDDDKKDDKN
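HP1-beta protein (50 nM final) preincubated 30 min at room temperature with biotinylated H3(1-18)K9me3 peptide (50 nM) in PBS pH 7.4, 0.01% Tween-20, then compound added for 30 min. AlphaScreen streptavidin donor/nickel chelate acceptor beads (10 ug/mL final), 30 min dark, luminescence read.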
PLK1 PBD block = blocks phosphopeptide binding to human PLK1 polo-box domain; P53350; Plk1 PBD binding of FITC phosphopeptide, fluorescence polarization; Potency, µM, for the others: max response, negative = inhibition, most hits filed as inhibitors; 360,000 tested, 2.8% active; AID 720504; further: potency means the concentration at half of the fitted maximal effect; series mostly up to about 57 µM; on the % scale 0 is the no-effect control and ±100 the full control effect; nearly all actives have a fitted effect of over 65% in size
JMJD2A Tudor inh = inhibitors of human JMJD2A Tudor domain; AlphaScreen JMJD2A-Tudor / H3K4me3 peptide binding; Potency, µM (highest dose often 114 µM), without a hit: at the top dose activity change, negative = inhibition, most hits filed as inhibitors; 390,000 tested, 4.4% active; AID 504339; further: potency means the concentration at half of the fitted maximal effect; on the % scale 0 is the no-effect control and ±100 the full control effect; nearly all actives have a fitted effect of over 50% in size
* marks the source's active call; other numbers are inactive results; ? = inconclusive; / = not tested or not shown; [ ] = dose if it differs, or a comment. Unless noted, the call rests on the fitted dose curve; in most records, active means well fitted curve in the direction sought with a large enough effect; inconclusive means small, poorly fitted or top-dose-only effect, or another doubt; inactive means no such curve, though single readings can be large; an effect the other way counts as inactive or inconclusive.

SMILES | BAZ2B inh | G9a block | PI5P4K alpha inh | HP1b chromo inh | PLK1 PBD block | JMJD2A Tudor inh
CC(C)(C)NC(=S)N/N=C\c1ccc(-c2ccc([N+](=O)[O-])cc2)o1 | ? | -11%[59 µM] | 0 | -13% | 20% | ?
COc1cc(C2C(C#N)=C(N)Oc3cc(N(C)C)ccc32)cc2c1OCO2 (stereo unspecified) | 45µM* | ? | / | ? | 0% | 50µM*
CCOCC(=O)Nc1nnc(COc2ccc(Cl)cc2)s1 | -2% | 4µM* | ? | ? | 6.7µM* | ?
O=C(COc1ccc2c(-c3ccccc3)cc(=O)oc2c1)NC1CCS(=O)(=O)C1 (stereo unspecified) | 7% | -6%[0.501 µM] | 0 | 25% | -8% | -22%
O=S(=O)(c1ccccc1F)N(Cc1ccco1)Cc1nnc(-c2ccccc2Br)o1 | 7% | 79µM* | 2 | 20% | -1% | -16%
CCOc1ccc2nc(SCC(=O)N(C)C3CCS(=O)(=O)C3)[nH]c2c1 (stereo unspecified) | -1% | 40µM* | -11 | 45% | -18% | -9%[57.1 µM]
COc1cc2oc(=O)c(CC(=O)NCCc3ccccc3)c(C)c2cc1Cl | -9% | -4%[59 µM] | / | 43% | / | -12%
COc1ccc(-c2csc(N(CCCN3CCOCC3)C(=O)c3ccco3)n2)cc1 | ? | 2%[59 µM] | 4 | ? | -7% | 100µM*
Cc1ccc(C)c(S(=O)(=O)NCC(=O)OCC(=O)Nc2sccc2C(N)=O)c1 | 6% | -29% | -19 | 30% | 8% | -7%
CCCn1c(SCC(=O)c2ccc3c(c2)OCCO3)n[nH]c1=O | / | 11% | 8 | 45% | -16% | -7%[57.1 µM]
CCC(=O)N1CCN(c2ccc(NC(=S)NC(=O)c3cc4ccccc4o3)cc2)CC1 | -5% | / | 7 | 4% | -14% | ?
O=C(NN=C1CCN(Cc2ccccc2)CC1)c1cc(Br)ccc1O | -2% | ? | 2 | 31% | 0% | -9%
CC(C)=CCC/C(C)=C/CC/C(C)=C/CSCC(=O)O | / | 33%[59 µM] | / | / | / | /
COc1cccc(S(=O)(=O)NCc2ccc(C(=O)NCc3ccco3)cc2)c1 | -8% | 45µM* | / | -5% | -6% | -33%
COc1cc(NC(=O)CSc2ccc(-c3sc(-c4ccccc4)nc3C)nn2)cc(OC)c1 | -3% | 7%[59 µM] | / | 42% | / | -1%
O=C(OCC#CCSc1nnc(-c2cccc3ccccc23)o1)c1cc2ccccc2s1 | / | / | / | / | / | 0%
N#C/C(=C\c1c[nH]c2ccccc12)C(=O)c1ccc(O)c(O)c1 | / | 18µM* | / | / | / | /
CC(C)CCC(CCNCc1ccccn1)c1ccc2c(c1)OCO2 (stereo unspecified) | 56µM* | 16µM* | 4 | 10% | -5% | 40µM*
CCCCN(C(=O)c1cc2c(s1)CCC2)c1c(N)n(CCC)c(=O)[nH]c1=O | ? | 45µM* | ? | ? | -19% | ?
CCOC(=O)NNc1ccc(C(F)(F)F)cn1 | 1% | 7% | 3 | 12% | 1% | 10µM*
COc1cc(-c2n[nH]c(=S)n2-c2ccc(C)cc2)cc(OC)c1OC | 50µM* | / | -10 | -7% | -27% | 5µM*
CC1CCN(CCCn2c(=S)[nH]c3c(sc4ccc([N+](=O)[O-])cc43)c2=O)CC1 | -17% | 40µM* | 6 | 28% | -9% | -13%
COc1ccccc1Nc1ncccc1C(=O)O | -4% | -17%[59 µM] | 6 | 7% | 0% | -16%
COc1ccc(S(=O)(=O)NCC(c2ccc(F)cc2)N2CCOCC2)cc1Br (stereo unspecified) | 6% | ? | 4 | 36% | -7% | -16%
CC(=O)N(Cc1ccc(F)cc1)C1=C(NCc2ccccc2)C(=O)c2ccccc2C1=O | 45µM* | 13µM* | -6 | ? | -8% | 56µM*
SMILES | BAZ2B inh | G9a block | PI5P4K alpha inh | HP1b chromo inh | PLK1 PBD block | JMJD2A Tudor inh
Clc1ccc(Nc2nc(-c3ccncc3)cs2)cc1 | / | / | -8 | -7% | -3% | -29%
Cc1n[nH]c(=O)c2c(NC(=O)CSc3nncn3C(C)C)oc(C)c12 | 9% | ? | -5 | 24% | -1% | -12%
Cc1ccc(N2C(=O)N(CC(=O)N3CCc4ccccc43)C(=O)C2C)cc1 (stereo unspecified) | / | / | 1 | / | -4% | /
Cc1cccc(CC(C)NC(=O)c2oc3c(F)cccc3c2C)n1 (stereo unspecified) | -8% | / | -9 | 44% | -14% | -3%
Cc1ccc(OCC(=O)Nc2c(Cl)ccc3nsnc23)cc1C | -11% | 4%[59 µM] | / | 10% | / | -9%
CC(C)(C)OC(=O)N(CCc1ccccc1)Cc1cccc(OCc2cccc(NC(=O)c3ccccc3)c2)c1 | / | / | ? | 20% | 24µM* | ?
O=C(NC1CC1)c1cccc(NC(=O)c2cn3ccccc3n2)c1 | 4% | 10%[2.33 µM] | 2 | -5% | -11% | 40µM*
CCc1cccc(NC(=O)c2ccc(CN3C(=O)C(C)=C(c4ccc(OC)cc4)S3(=O)=O)cc2)c1 | -19% | 13%[59 µM] | / | -2% | / | -18%
Cc1nn(C(C)C(=O)Nc2cccc(F)c2)c(=O)c2c1sc1ccccc12 (stereo unspecified) | 2% | -26%[59 µM] | / | 45% | / | -3%
COc1ccc(C2/C(=C(/O)c3ccc(S(=O)(=O)N4CCOCC4)cc3)C(=O)C(=O)N2CCN2CCOCC2)cc1 (stereo unspecified) | ? | 50µM* | 5 | -4% | -4% | -11%
Cc1cc(C)cc(NC(=O)C(OC(=O)C2=COCCO2)c2ccccc2)c1 (stereo unspecified) | -36% | 25µM* | -9 | 14% | -3% | -14%
c1ccc(-c2cn(C[C@H]3CC[C@@H]([C@@H]4CC[C@H](Cn5cc(-c6ccccn6)nn5)O4)O3)nn2)nc1 | 0.71µM* | ? | 1 | 33% | 4% | 3.2µM*
Cc1cccn2c(=O)c(/C=C(\C#N)c3nc4ccccc4n3C)c(Oc3ccc(Br)cc3)nc12 | -12% | 4%[59 µM] | / | 19% | / | -13%
CCn1cc(Cl)c(C(=O)NNC(=O)CCn2ccc([N+](=O)[O-])n2)n1 | -29% | ? | -3 | 27% | 3% | 6%
Cc1ccccc1-c1cccc([C@@H]2C[C@H]3CN(Cc4cccnc4)C(=O)[C@]34CCCN24)c1 | -27% | 50µM* | -1 | -12% | -9% | ?
CCN(C(=O)CSc1nc(-c2ccc(C(C)C)cc2)no1)c1ccccc1 | 47% | 49%[59 µM] | / | 56% | / | 39%
Cc1noc(C)c1CSc1nnc(-c2ccccc2)n1N | -4% | 3.2µM* | -27 | ? | 21µM* | ?
Cc1ccc(/C=C(\C#N)C(=O)NC(C)C)o1 | -4% | 5% | -4 | 17% | -4% | -6%
Fc1ccc(C(c2nnnn2C2CCCC2)N(Cc2ccco2)CC2CCCO2)cc1 (stereo unspecified) | -3% | 1%[59 µM] | 1 | -15% | -18% | -2%[11.4 µM]
Cc1ncoc1C(=O)N1CCc2c([nH]c3ccccc23)C1c1ccccc1F (stereo unspecified) | 50µM* | 40µM* | 1 | -13% | -6% | ?
CC(=O)NC(c1cccc(F)c1)c1nc(-c2cnc3ccccc3c2)cs1 (stereo unspecified) | / | / | 2 | / | -7% | /
c1ccc(-n2cnnc2SCc2cn3ccccc3n2)cc1 | 3% | 50µM* | / | 32% | -5% | -6%
